Assay outcomes (PubChem)
This is a sample that favours compounds with a hit; in the whole collection about 1.5% have one here.
eLon inh: inhibits E. coli Lon protease; 360,000 tested, 0.42% active; purified E. coli Lon protease, fluorescence polarization; AID 602123; inhibition, % at 7.94 µM; in the data active = inhibition above about 13%, passing the limit was not always enough;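 note: 0% = enzyme with probe and DMSO and 100% = no enzyme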
GLD-1 RNA inh: GLD-1-TGE RNA interaction inhibition (C. elegans); Q17339; purified GLD-1 + fluorescein TGE RNA, fluorescence polarization; inhibition, % at 5.96 µM; 320,000 tested, 0.44% active; AID 2280;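 active = percent inhibition above a per-plate cutoff, the plate mean of test compounds plus 3 SD, cut at about 30% in these data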;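 note: 0% = DMSO wells with GLD-1 and probe and 100% = wells lacking GLD-1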
Bcl-xL primary: Bcl-xL (human) inhibition. Q07817. AID 2129. GST-Bcl-xL / FITC-Bim BH3 peptide fluorescence polarization. inhibition, % at 10.9 µM. 320,000 tested, 0.7% active;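 active = inhibition above the mean of all tested compounds plus 3 SD, cutoff set per campaign, cut at about 30% in these data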;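 note: 0% = DMSO wells and 100% = unlabeled Bim-BH3 peptide competitor; inhibitors lower millipolarization by displacing the labeled peptide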
Target sequence (Q07817 whole entry, looked up): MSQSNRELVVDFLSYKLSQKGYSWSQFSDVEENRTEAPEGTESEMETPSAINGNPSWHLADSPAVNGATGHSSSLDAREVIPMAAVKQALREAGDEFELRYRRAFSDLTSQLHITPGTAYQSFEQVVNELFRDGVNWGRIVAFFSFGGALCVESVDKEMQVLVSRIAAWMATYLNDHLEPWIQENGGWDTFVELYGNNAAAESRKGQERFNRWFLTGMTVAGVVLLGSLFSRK
EBV gp42 inh: EBV gp42 inhibition; Q1HVG2; Fluorescence polarization binding assay, mP read-out; inhibition, % (tested at 21.74 µM); 220,000 tested, 0.42% active; AID 1085; in the data active = inhibition above about 50%
Target sequence (Q1HVG2 whole entry, looked up): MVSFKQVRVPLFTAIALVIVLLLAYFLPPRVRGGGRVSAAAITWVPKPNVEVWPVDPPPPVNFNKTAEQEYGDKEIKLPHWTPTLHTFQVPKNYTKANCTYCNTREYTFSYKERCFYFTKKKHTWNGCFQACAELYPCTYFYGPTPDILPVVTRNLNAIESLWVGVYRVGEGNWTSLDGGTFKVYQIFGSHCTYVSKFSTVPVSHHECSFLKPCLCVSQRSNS
MEX-5 binding: C. elegans MEX-5 TCR-2 RNA binding activity | AID 1832 | activity score (negative = inhibition of binding), % at 10 µM | 300,000 tested, 0.38% active | MEX-5/FITC-TCR2 RNA binding, fluorescence polarization; hits give low values | Q9XUB2;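 active = inhibition past about -25% in most replicates, and total fluorescence under double the plate's negative control median, limit read from the data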;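 note: 0% = DMSO and -100% = 5 µM competing unlabeled TCR2 RNA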
MCL1 BIM primary: MCL1-BIM-BH3 interaction inhibition (human). Q07820. GST-MCL1 / FITC-Bim-BH3 fluorescence polarization. inhibition, % at 10.9 µM. 320,000 tested, 0.68% active. AID 2057;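 active = inhibition above the mean inhibition of all tested compounds plus 3 SD, set per campaign, cut at about 40% in these data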;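 note: 0% = DMSO wells and 100% = unlabeled Bim-BH3 peptide control; higher means more loss of mP so more displacement of Bim peptide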
Active calls of the source: *; . = no result given.

SMILES	eLon inh	GLD-1 RNA inh	Bcl-xL primary	EBV gp42 inh	MEX-5 binding	MCL1 BIM primary
CCN(CC)c1ccc2cc(S(=O)(=O)c3ccc(C)cc3)c(=O)oc2c1	-12	-39	-8	142*	-77*	-24
CCc1noc(C)c1C(=O)N1CC(C)SC1=Nc1ccc(Cl)cc1 (configuration not stated)	3	-3	-5	.	.	0
C[C@@H](N)C(=O)NC[C@H]1O[C@@H](n2cnc3c(N)ncnc32)[C@H](O)[C@@H]1O	0	.	.	.	.	.
Oc1ccc(/C=N/Nc2ccnc3cc(Cl)ccc23)cc1O	1	-7	0	10	-4	-7
Cc1ccc(S(=O)(=O)NNC(=S)NC(=O)c2ccc([N+](=O)[O-])cc2)cc1	5	0	15	-6	-31*	17
Cc1cc2c(n1-c1ccc(C(=O)O)cc1)CCCCC2	.	.	.	.	-62*	.
CCOC(=O)C1=C(C)N=c2s/c(=C\c3ccc(C(=O)O)cc3)c(=O)n2C1c1ccc(OC)cc1OC (configuration not stated)	-6	2	-1	.	-5	1
COc1ccc(NC(=O)CSc2ccc3c4c(cccc24)C(=O)c2ccccc2-3)cc1	-36	-17	15	133*	-19	-6
CCOc1ccc2[nH]c3ncccc3c(=O)c2c1	26	26	42*	.	-13	52*
COc1ccc(C2=CC3=CC(=O)C(C)(O)C(=O)C3=CO2)cc1 (configuration not stated)	.	11	16	.	-38*	27
C[C@H](CO)N1C[C@H](C)[C@@H](CN(C)S(=O)(=O)c2ccc(Cl)cc2)Oc2ccc(NS(=O)(=O)c3ccccc3)cc2CC1=O	19*	3	.	.	.	.
Cn1cccc1/C=C(/C#N)C(N)=S	0	-9	5	-4	-2	15
CC(C)c1ccc(/C=N/NC(=O)c2ccc(-n3cnnn3)cc2)cc1	-13	.	.	.	.	.
Cc1ccc(C(=O)CSc2ncn[nH]2)cc1	3	-2	-6	-15	2	-10
Cc1occc1-c1nnc(SCC(=O)c2c[nH]c3ccccc23)n1C	-4	-4	1	144*	.	-6
CNCc1ccccc1Sc1cc(O)ccc1O	-3	11	32*	-7	.	42*
C[C@H](c1ccccc1)N1C[C@@H](COCc2ccccc2)Oc2cc(N3CCC[C@H]3CO)ccc2S1(=O)=O	-7	.	.	.	.	.
CCCCN(C(=O)C1CC(=O)N(c2ccc(C)cc2)C1)c1c(N)n(CCC)c(=O)[nH]c1=O (configuration not stated)	2	.	.	.	.	.
CN(C)c1ccc(/C=C2\N=C(C(C)(C)C)OC2=O)cc1	-80	-63	-16	.	-43*	-30
CCCN1C(=O)c2ccccc2NC1c1ccc(Cl)c(Cl)c1 (configuration not stated)	-7	15	0	.	0	1
COc1cc(NC(=O)Cn2ncc3c2-c2ccccc2OC3)cc(OC)c1OC	-6	7	172*	7	2	33
COC(=O)[C@@]1(C)[C@H]2C(=O)N(C)C(=O)[C@H]2[C@H]2CN=C(SCc3ccc(C#N)cc3)N21	-4	.	.	.	.	.
O=C(NNc1ccccc1)C(=O)NNS(=O)(=O)c1ccc([N+](=O)[O-])cc1	0	8	12	-3	-35*	19
CCOc1cc(/C=C(\C#N)c2nc3ccccc3[nH]2)ccc1OC(C)C(=O)O (configuration not stated)	-29	-8	6	.	-30*	1
COc1cccc(/C=N/N2CCN(c3ccccc3OC)CC2)c1	6	6	1	10	-1	1
SMILES	eLon inh	GLD-1 RNA inh	Bcl-xL primary	EBV gp42 inh	MEX-5 binding	MCL1 BIM primary
C[C@H](NC(=O)c1ncn2c1C(=O)NC[C@H]2C)C(=O)OC(C)(C)C	-6	.	.	.	.	.
COc1cc2c(cc1OC)C(c1ccc(-c3ccc(Cl)cc3Cl)o1)=NCC2	-5	5	1	1	-36*	2
CCS(=O)(=O)Nc1ccc2c(c1)OCO2	-1	27	41*	-4	-1	36
CCCCCCc1c(O)c2ccccc2[nH]c1=O	1	1	7	-14	-2	0
Cc1ccccc1NP1(=O)OCCCN1Cc1ccccc1Cl (configuration not stated)	-6	.	.	.	.	.
COc1ccc(NC(=O)c2cc(S(=O)(=O)N3CCCC3)ccc2C)cn1	9	29	35*	.	.	42*
CCn1c(C)nc2cc(OC)ccc21	1	3	6	-28	-2	2
CC1(C(=O)NS(=O)(=O)c2cccs2)CCN1C(=O)C1CCCCC1 (configuration not stated)	-10	.	.	.	.	.
N#Cc1ccc[n+](CC(=O)c2ccc(Cl)cc2)c1	-2	16	33*	.	-4	40
Cc1cc(OCC(=O)OCC(=O)c2ccc[nH]2)ccc1Cl	-2	.	.	.	.	.
Nc1cc2nsnc2cc1Br	5	11	42*	50	-2	41*
O=c1oc(-c2ccco2)nc2ccccc12	-12	9	5	-10	0	3
O=C(CSc1nnc(-c2ccncc2)n1-c1ccccc1)NC1CC1	1	10	8	.	2	-3
CCn1cnc2cc(NCc3ccc(Br)cc3)ccc21	.	-1	9	.	0	16
COC(=O)CCCC1=CC2=C(c3ccccc3)C(=O)C(C)(OC(=O)C3CCCC3)C(=O)C2=CN1Cc1ccco1 (configuration not stated)	-2	11	14	25	-5	10
C[C@H](O)[C@@H]1C(=O)N2CCc3ccc(N4CCN(C)CC4)cc3[C@@H]2C[C@@H]1N(C)C(=O)c1ccco1	4	.	.	.	.	.
CCc1ccc(S(=O)(=O)NCc2csc(C)n2)cc1	-9	.	.	.	-1	.
COc1ccc(C(NC(=O)c2cccnc2)c2cc(Cl)c3cccnc3c2O)cc1OC (configuration not stated)	35*	0	18	-4	-1	22
CCc1ccc(OCc2nnc(SCC(=O)NCc3ccco3)o2)cc1	-9	-3	54*	-7	1	-5
C=CCc1cccc(/C=N/c2ncn[nH]2)c1O	8	-2	4	-14	2	14
CC(C)NC(=O)C1(C)CCN1C(=O)C1(c2ccccc2)CC1 (configuration not stated)	-6	.	.	.	.	.
O=[N+]([O-])c1ccccc1/C=N\Nc1nccs1	-8	-1	10	.	-4	6
COc1ccc(C(=O)n2cnnc2N)cc1	-3	-2	0	0	-1	-7
